The target of test [1] is Gonadotropin-releasing hormone receptor (Homo sapiens) (UniProt P30968). Kind of test: Human gonadotropin-releasing hormone receptor (GnRHR) small molecule agonists, calcium flux assay in GnRHR-HEK293 cells (AID 1920063). Also: nearly all actives have a fitted effect of over 35% in size. The method, boiled down:
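Compounds dissolved in DMSO are pin-transferred onto dye-loaded GnRHR-HEK293 cells, which were seeded 18 h before at 37 C/5% CO2. Calcium signal is read as fluorescence intensity at 1 s intervals for 3 min.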
On the technique in general: Calcium flux is commonly read through the fluorescence of an indicator in the cells.

Test [2] has as its target KiSS-1 receptor (Homo sapiens) (UniProt Q969F8). As to the kind of experiment: Human kisspeptin (KISS1R) small molecule agonists, calcium flux assay in KISS1R-HEK293 cells (AID 1920064; active = well fitted activation curve with a large enough effect in the repeat runs). The method, boiled down:
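Cell line: HEK293, stable human KISS1R. Dye loading 1 h at 37 C after 18 h culture. Read: kinetic fluorescence, 480/540 nm, 3 min at 1 s intervals.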

Test [3] in a line: G protein-coupled receptor (GPCR) small molecule agonists, calcium flux assay: HEK293 wild type cell line counter screen (AID 1920065). The method, boiled down: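 Tox21 10K compounds, 15 concentrations each in triplicate, pin-transferred in DMSO onto dye-loaded cells; kinetic read at 480/540 nm for 3 min, 1 s intervals.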
Test [4] in a line: p53 small molecule agonists, cell-based qHTS assay with human liver microsomes (AID 1963577). The method, boiled down: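 p53RE-bla reporter cells were pre-incubated 5 h at 37 C, then treated with compounds plus human liver microsomes (0.5 mg/mL final) and NADPH (0.5 mg/mL final) for 16 h at 37 C. Beta-lactamase activity was read by LiveBLAzer fluorescence after 2 h at room temperature.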
On the technique in general: qHTS replaces the single test concentration by a dilution series.

The nature of test [5]: p53 small molecule agonists, cell-based qHTS assay with rat liver microsomes: qHTS cell viability counter screen (AID 1963580). Also: nearly all actives have a fitted effect of over 45% in size. Also: potency is read from the fitted curve at half-maximal effect. The method, boiled down: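 Counter screen for cytotoxicity under metabolic activation: rat liver microsomes and NADPH, 0.5 mg/mL final each, added with compounds to p53RE-bla HCT-116 cells; 16 h at 37 C, then ATP luminescence read.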
Test [6] is described as follows: p53 small molecule agonists, cell-based qHTS assay: qHTS cell viability counter screen (AID 1963581). Also: nearly all actives have a fitted effect of over 45% in size. Also: potency is read from the fitted curve at half-maximal effect. The method, boiled down:
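ATP content measured by luminescence in HCT-116 p53RE-bla cells treated 16 h at 37 C, same wells as the reporter screen.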

A short description of test [7]: p53 small molecule agonists, cell-based qHTS assay (AID 1963582; active = well fitted activation curve with a large enough effect in the signal ratio in the repeat runs, not every such curve was filed as active; the % refers to the signal ratio). The method, boiled down: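 16 h compound exposure (37 C) of p53 response element–bla cells, preceded by 5 h recovery at 37 C/5% CO2; read-out via LiveBLAzer B/G FRET substrate, 2 h RT, fluorescence intensity.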
The target in test [8] is 5-hydroxytryptamine receptor 2A (Homo sapiens) (UniProt P28223). Kind of test: 5-hydroxytryptamine receptor 2A (HTR2A) small molecule antagonists, cell-based qHTS assay (AID 1963586). Also: nearly all actives have a fitted effect of over 45% in size. The method, boiled down: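 CHO cells stably expressing human HTR2A were plated for 18 h at 37 C, then loaded with calcium dye for 1 h. Compounds were preincubated 5 min at room temperature before DOI (4 nM solution) was added. Kinetic fluorescence was read for 3 min.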

Test [9] has as its target Muscarinic acetylcholine receptor M1 (Homo sapiens) (UniProt P11229). Kind of test: Cholinergic receptor muscarinic 1 (CHRM1) small molecule antagonists, cell-based qHTS assay (AID 1963588). Also: nearly all actives have a fitted effect of over 40% in size. The method, boiled down: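 Compounds were tested at 15 concentrations in three independent runs. Dye-loaded CHRM1-CHO cells were exposed 5 min at room temperature before stimulation by acetylcholine added at 50nM. Intracellular calcium was read kinetically on FDSS for 3 min.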

The target is the same in test [10]. As to the kind of experiment: Cholinergic receptor muscarinic 1 (CHRM1) small molecule agonists, cell-based qHTS assay (AID 1963589). Also: nearly all actives have a fitted effect of over 35% in size. The method, boiled down:
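Homogeneous fluorescence calcium flux, agonist mode. Human M1-expressing CHO cells; compound dosed at 15 concentrations, three independent runs; signal sampled every 1 sec.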

Test [11] in a line: cAMP Responsive Elements (CRE) small molecule antagonists, cell-based qHTS assay (AID 1963591; active = well fitted inhibition curve with a large enough effect in the signal ratio in the repeat runs, not every such curve was filed as active; the % refers to the signal ratio). The method, boiled down:
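First, CRE-bla HEK293T cells settled 18 h at 37 C. Next, compound and 0.25 uM final NKH477 were applied for 3 h. Last, LiveBLAzer B/G substrate was loaded for 2 h at room temperature.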

The target in test [12] is Beta-2 adrenergic receptor (Homo sapiens) (UniProt P07550). Kind of test: Adrenergic beta2 receptor (ADRB2) small molecule antagonists, cell-based qHTS assay (AID 1963592). Also: series mostly up to about 92 µM; nearly all actives have a fitted effect of over 50% in size. The method, boiled down:
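Assay format: CHO-ADRB2 cells, 18-20hr seeding at 37C/5% CO2, then compound plus 1nM isoproterenol agonist mix for 0.5hr RT. Homogeneous time-resolved fluorescence cAMP detection after 1hr, expressed as 665/615 nm ratio.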

Test [13] shares this target. As to the kind of experiment: Adrenergic beta2 receptor (ADRB2) small molecule agonists, cell-based qHTS assay (AID 1963593).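 Also: CHO cells stably overexpressing human ADRB2.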 The method, boiled down: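 CHO cells stably over-expressing ADRB2 were plated overnight at 37C, then dosed with compounds plus a stimulation mix containing 100uM IBMX and 25uM Ro-20-1724 for 0.5hr at room temperature. cAMP was measured by HTRF competition, 1hr.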

For test [14], the target named is D(2) dopamine receptor (Homo sapiens) (UniProt P14416). Kind of test: Dopamine D2 receptor (DRD2) small molecule antagonists, cell-based qHTS assay (AID 1963595; active = well fitted inhibition curve with a large enough effect in the signal ratio in the repeat runs, with a control signal flat; the % refers to the signal ratio; also: potency is read from the fitted curve at half-maximal effect). The method, boiled down: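 Antagonist mode in DRD2-HEK293 cells: after compound addition with 0.1 mM Ro20-1724, cells received quinpirole (12 nM) and NKH477 (200 nM) for 30 min at room temperature; HTRF cAMP read after 1 h detection.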

Test [15] is described as follows: p53 small molecule agonists, cell-based qHTS assay with rat liver microsomes (AID 1963578). The method, boiled down: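 p53RE-bla cells were exposed to compounds together with rat liver microsomes (0.5 mg/mL final) and NADPH (0.5 mg/mL final) for 16 h at 37 C, then read by LiveBLAzer beta-lactamase fluorescence after 2 h at room temperature.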
Test [16] in a line: p53 small molecule agonists, cell-based qHTS assay with human liver microsomes: qHTS cell viability counter screen (AID 1963579). Also: nearly all actives have a fitted effect of over 45% in size. The method, boiled down:
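p53RE-bla cells (4,000/well) were pre-incubated 5 h at 37 C, then given compounds in DMSO plus human liver microsomes (0.5 mg/mL final) and NADPH (0.5 mg/mL final) for 16 h at 37 C. Viability was read by CellTiter-Glo luminescence.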

The target of test [17] is 5-hydroxytryptamine receptor 2A (Homo sapiens) (UniProt P28223). As to the kind of experiment: 5-hydroxytryptamine receptor 2A (HTR2A) small molecule agonists, cell-based qHTS assay (AID 1963587). Also: nearly all actives have a fitted effect of over 30% in size. The method, boiled down:
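HTR2A-CHO cells, plated 18 h at 37 C/5% CO2, dye-loaded 1 h at 37 C; compounds in DMSO added by pin tool (agonist mode). Intracellular calcium flux read as kinetic fluorescence on FDSS over 2 min at 1 s intervals.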

A short description of test [18]: cAMP Responsive Elements (CRE) small molecule agonists, cell-based qHTS assay (AID 1963590). The method, boiled down: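 HEK 293T cells stably bearing CRE-bla were plated at 2,000 cells per well and rested 18 h. Compounds, positive controls or DMSO were added for 3 h at 37 C. LiveBLAzer B/G substrate was then loaded for 2 h at room temperature.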
Test [19] has as its target D(2) dopamine receptor (Homo sapiens) (UniProt P14416). As to the kind of experiment: Dopamine D2 receptor (DRD2) small molecule agonists, cell-based qHTS assay (AID 1963594). Also: nearly all actives have a fitted effect of over 35% in size. The method, boiled down:
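HEK293 cells stably expressing DRD2 were cultured 24 h at 37 C, then given Ro20-1724 (0.1 mM final) and compounds for 10 min at room temperature. NKH477 (200nM) was then added for 30 min. cAMP was read by HTRF.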

Where “and” joins values, the source holds several entries; their conditions need not be identical. Identical values can stand only once. Results filed as inconclusive are left out. Some structures have more than one record in an assay (separate samples or runs), and their calls can disagree. Calls of active or inactive are those of the source. Unless noted, calls follow the shape of the full dose curve.

5-hydroxytryptamine receptor 2A (Homo sapiens), sequence (P28223 whole entry, looked up): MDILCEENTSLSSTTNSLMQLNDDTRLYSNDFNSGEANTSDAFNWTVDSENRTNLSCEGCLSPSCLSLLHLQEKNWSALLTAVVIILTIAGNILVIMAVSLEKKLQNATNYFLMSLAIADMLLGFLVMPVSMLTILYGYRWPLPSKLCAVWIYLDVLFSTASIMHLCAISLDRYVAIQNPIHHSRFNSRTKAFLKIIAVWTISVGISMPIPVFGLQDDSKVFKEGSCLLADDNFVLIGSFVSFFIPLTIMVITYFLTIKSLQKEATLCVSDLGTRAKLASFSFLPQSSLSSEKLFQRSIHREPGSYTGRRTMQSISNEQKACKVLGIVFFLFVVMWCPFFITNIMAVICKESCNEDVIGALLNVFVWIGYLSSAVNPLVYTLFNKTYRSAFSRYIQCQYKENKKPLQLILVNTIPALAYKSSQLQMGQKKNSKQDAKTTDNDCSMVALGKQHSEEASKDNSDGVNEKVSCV
Beta-2 adrenergic receptor (Homo sapiens), sequence (P07550 whole entry, looked up): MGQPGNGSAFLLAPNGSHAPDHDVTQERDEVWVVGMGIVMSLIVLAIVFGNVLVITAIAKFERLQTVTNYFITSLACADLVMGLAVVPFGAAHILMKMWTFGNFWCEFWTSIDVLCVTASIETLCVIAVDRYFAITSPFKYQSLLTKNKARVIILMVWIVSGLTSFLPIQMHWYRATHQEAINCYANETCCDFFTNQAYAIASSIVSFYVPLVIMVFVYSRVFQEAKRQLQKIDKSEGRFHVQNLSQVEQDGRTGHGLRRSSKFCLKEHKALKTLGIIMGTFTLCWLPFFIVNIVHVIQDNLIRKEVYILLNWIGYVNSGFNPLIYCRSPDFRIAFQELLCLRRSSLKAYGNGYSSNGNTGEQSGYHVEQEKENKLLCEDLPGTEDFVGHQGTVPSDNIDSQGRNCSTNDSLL
Muscarinic acetylcholine receptor M1 (Homo sapiens), sequence (P11229 whole entry, looked up): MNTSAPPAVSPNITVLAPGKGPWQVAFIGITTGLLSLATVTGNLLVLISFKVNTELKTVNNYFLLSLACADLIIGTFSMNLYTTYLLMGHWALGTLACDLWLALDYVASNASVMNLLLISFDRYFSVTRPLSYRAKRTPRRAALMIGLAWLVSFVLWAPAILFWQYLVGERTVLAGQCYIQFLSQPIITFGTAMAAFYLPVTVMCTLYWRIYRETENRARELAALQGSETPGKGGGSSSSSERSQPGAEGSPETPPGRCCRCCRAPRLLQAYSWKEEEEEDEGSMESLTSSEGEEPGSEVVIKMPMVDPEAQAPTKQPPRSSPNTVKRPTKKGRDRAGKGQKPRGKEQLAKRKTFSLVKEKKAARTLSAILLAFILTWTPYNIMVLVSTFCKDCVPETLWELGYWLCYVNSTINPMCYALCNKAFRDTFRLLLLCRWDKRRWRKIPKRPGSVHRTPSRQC
KiSS-1 receptor (Homo sapiens), sequence (Q969F8 whole entry, looked up): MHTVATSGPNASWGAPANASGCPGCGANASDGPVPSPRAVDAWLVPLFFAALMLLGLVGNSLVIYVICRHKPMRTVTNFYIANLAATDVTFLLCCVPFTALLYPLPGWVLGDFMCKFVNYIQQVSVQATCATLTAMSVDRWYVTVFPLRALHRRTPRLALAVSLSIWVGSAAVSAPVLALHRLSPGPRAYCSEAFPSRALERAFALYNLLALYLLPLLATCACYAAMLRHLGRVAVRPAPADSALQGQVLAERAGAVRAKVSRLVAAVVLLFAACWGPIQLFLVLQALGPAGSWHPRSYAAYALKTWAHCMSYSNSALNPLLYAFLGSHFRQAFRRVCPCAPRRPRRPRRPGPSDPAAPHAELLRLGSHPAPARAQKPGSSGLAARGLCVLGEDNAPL
Gonadotropin-releasing hormone receptor (Homo sapiens), sequence (P30968 whole entry, looked up): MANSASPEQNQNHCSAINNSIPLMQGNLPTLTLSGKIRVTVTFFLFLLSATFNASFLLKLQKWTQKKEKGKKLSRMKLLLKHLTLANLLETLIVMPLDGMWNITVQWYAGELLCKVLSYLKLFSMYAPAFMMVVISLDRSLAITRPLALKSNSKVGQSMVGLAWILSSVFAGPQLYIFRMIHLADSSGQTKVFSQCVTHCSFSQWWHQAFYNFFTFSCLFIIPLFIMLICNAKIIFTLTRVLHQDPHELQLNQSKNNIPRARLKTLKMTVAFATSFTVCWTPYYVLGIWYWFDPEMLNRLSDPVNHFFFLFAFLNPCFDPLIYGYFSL
D(2) dopamine receptor (Homo sapiens), sequence (P14416 whole entry, looked up): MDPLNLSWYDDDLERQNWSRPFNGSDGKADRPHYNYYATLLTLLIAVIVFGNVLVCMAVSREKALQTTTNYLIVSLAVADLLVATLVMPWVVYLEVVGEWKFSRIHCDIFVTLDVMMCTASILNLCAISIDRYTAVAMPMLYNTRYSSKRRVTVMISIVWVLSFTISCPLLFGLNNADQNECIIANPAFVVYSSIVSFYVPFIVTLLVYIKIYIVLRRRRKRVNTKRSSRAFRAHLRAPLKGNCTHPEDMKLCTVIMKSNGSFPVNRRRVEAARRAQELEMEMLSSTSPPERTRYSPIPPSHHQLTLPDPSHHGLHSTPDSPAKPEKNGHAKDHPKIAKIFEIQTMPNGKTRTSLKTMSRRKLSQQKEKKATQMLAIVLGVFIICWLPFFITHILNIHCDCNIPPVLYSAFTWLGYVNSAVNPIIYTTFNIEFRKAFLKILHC

For `Cc1ccc(C(C)C)cc1`, the Potency result in test [1], in test [2], in test [3], in [4], in test [5] and in test [6] was “inactive” throughout. The Potency result in [7], in test [8], in test [9], in test [10], in test [11] and in [12] was “inactive” in each case. Besides, the Potency entry in test [13] and in [14] was “inactive” in each case.
Consider `CC1(C)NC(=O)N(c2ccc([N+](=O)[O-])c(C(F)(F)F)c2)C1=O`, for which the Potency result in test [1], in test [2], in test [4], in test [15], in test [16] and in [5] was “inactive” in each case. In addition, the Potency entry in test [6], in test [7], in test [8], in test [17], in test [9] and in [10] was “inactive” each time. In addition, the Potency result in test [18], in test [12], in test [13], in test [19] and in test [14] was “inactive” each time.
For `Brc1ccc(Br)c(Br)c1`, the Potency entry in [2], in test [3], in [4], in [15], in [16] and in test [5] was “inactive” each time. The Potency entry in test [6], in [7], in [8], in test [17], in test [9] and in [10] was “inactive” in each case. For the same molecule, the Potency result in [11], in test [12], in [19] and in [14] was “inactive” each time.
As to `COc1cc2c(c(OC)c1OC)-c1ccc(OC)c(=O)cc1[C@@H](NC(C)=O)CC2`, the Potency entry in [1], in [2], in test [3], in [11], in test [12] and in test [13] was “inactive” throughout. The Potency result in test [19] is “inactive”.
With `CC/C(=C(\c1ccccc1)c1ccc(OCCN(C)C)cc1)c1ccccc1`, the Potency entry in test [1], in test [2], in [3], in test [4], in test [15] and in [16] was “inactive” in each case. For the same molecule, the Potency entry in [18], in test [11] and in test [19] was “inactive” each time. Besides, the Potency was 1.83 µM (active) and 28.8 µM (active) and inactive in [5]; “inactive and 51.3 µM (active)” in test [6]; 38.9 µM (active) and 61.1 µM (active) in test [14].
For `NC=O`, the Potency entry in [1], in test [2], in [3], in [16], in test [5] and in test [6] was “inactive” each time. For the same molecule, the Potency entry in test [8], in test [17], in [9], in test [10], in test [18] and in test [11] was “inactive” throughout. For the same molecule, the Potency entry in test [12], in test [19] and in test [14] was “inactive” each time.
Consider `C/C=C/C=C/C(=O)O`, for which the Potency result in [1], in [2], in test [3], in [16], in [6] and in test [8] was “inactive” each time. Further, the Potency entry in test [17], in test [9], in test [10], in test [18], in test [11] and in [12] was “inactive” each time. For the same molecule, the Potency result in test [19] and in [14] was “inactive” throughout.
`O=NO`: the Potency entry in [1], in test [2], in [3], in [16], in [5] and in test [6] was “inactive” throughout. The Potency entry in test [8], in test [17], in test [9], in test [10], in test [18] and in test [11] was “inactive” each time. In addition, the Potency result in [19] and in test [14] was “inactive” each time.
As for `O=C1NS(=O)(=O)c2ccccc21`, the Potency entry in test [1], in test [2], in [3], in [16], in test [5] and in [6] was “inactive” each time. Besides, the Potency entry in test [8], in test [17], in [9], in test [10], in [18] and in test [11] was “inactive” in each case. Besides, the Potency result in test [12], in [13], in [19] and in test [14] was “inactive” each time.
For the molecule `C[C@]12CC[C@@H]3c4ccc(O)cc4CC[C@H]3[C@@H]1CC[C@@H]2O`, the Potency entry in [1], in test [2], in test [3], in test [4], in test [15] and in test [16] was “inactive” each time. In addition, the Potency entry in [7], in [18], in test [11], in test [12], in test [19] and in test [14] was “inactive” throughout.

The values above are taken from PubChem BioAssay (Tox21).
